Out of some 310,000 compounds screened, about 3,800 (1.2%) were called active.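 How the source made its calls: active means ratio B-score over 3 SD below the library mean, with starting fluorescence within 5 SD of its mean; inactive means the rest, inconclusive results apart.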 Only a selection was taken, and actives are over-represented in it overall.

Potassium channel subfamily K member 9 (Homo sapiens), sequence (Q9NPC2 whole entry, looked up): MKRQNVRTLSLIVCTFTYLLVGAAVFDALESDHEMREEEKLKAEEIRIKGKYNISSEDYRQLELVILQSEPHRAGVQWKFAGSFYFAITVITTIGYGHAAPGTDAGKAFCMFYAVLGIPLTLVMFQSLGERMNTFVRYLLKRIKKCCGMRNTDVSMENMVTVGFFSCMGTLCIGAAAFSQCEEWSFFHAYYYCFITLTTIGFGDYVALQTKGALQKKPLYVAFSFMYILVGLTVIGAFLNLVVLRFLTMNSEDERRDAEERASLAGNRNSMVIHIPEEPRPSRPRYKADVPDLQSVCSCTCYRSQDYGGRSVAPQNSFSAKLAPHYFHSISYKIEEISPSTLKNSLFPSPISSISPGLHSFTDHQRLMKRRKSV

This assay concerns the target Potassium channel subfamily K member 9 (Homo sapiens) (UniProt Q9NPC2). The experiment in a line: KCNK9 potassium channel inhibitors, primary screen, HEK293 cells, thallium flux (AID 488922).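 On B-score: negative B-score means less thallium flux so channel inhibition.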 Particulars: HEK293 KCNK9, FluxOR thallium flux fluorescence, at 10 µM; active compounds read low.
For the molecule `Cc1csc(/N=C/N(C)C)c1C#N`, the B-score entry was “inactive”.
Regarding `O=C(CSC1CC(=O)N(CCc2ccccc2)C1=O)Nc1ccc(Cl)cc1` (centres undefined), the B-score result is “inactive”.
For the molecule `CC(=O)Nc1ccc(/C=N/Nc2ccc(C(=O)c3c(C)cc4ccccn34)cc2[N+](=O)[O-])cc1`, the B-score entry was “inactive”.
As for `O=C(c1cc(-c2ccc(O)cc2)on1)N1CCCc2ccccc21`, the B-score result is “inactive”.
`CCc1ccccc1NC(=S)Nc1cc(OC)c(NC(=O)C(C)C)cc1OC`: the B-score entry was “inactive”.
For the molecule `COc1cccc(-c2cc(C(=O)N3CCN(c4ccccc4OC)CC3)no2)c1`, the B-score result was “inactive”.
As for `CCn1c(C(O)c2cc(OC)ccc2OC)nc2ccccc21` (centres undefined), the B-score entry was “inactive”.
With `Cc1cccc(NC(=O)CSc2nnc(CCCCCNC(=O)OC(C)(C)C)o2)c1C`, the B-score result is “inactive”.
For `O=C(COc1ccc([N+](=O)[O-])cc1Cl)Nn1cnnc1`, the B-score entry is “inactive”.
Regarding `COc1ccccc1N1CCN(c2ncnc3sc(C)c(-c4ccccc4)c23)CC1`, the B-score was -16.5 (active).
As to `COc1ccccc1Cn1c(CO)nc2ccccc21`, the B-score result was “inactive”.
Take `CC1=C(C(=O)OC(C)(C)C)C(c2ccc(Br)cc2)NC(=O)N1CCCC(=O)O` (centres undefined): the B-score result is “inactive”.
On to `Cc1ccc(C2Nc3ccccc3C(=O)N2CCN2CCNC2=O)cc1` (centres undefined), for which the B-score entry is “inactive”.
Take `COc1ccc(CN2CCC(c3nc4ccc(Cl)cc4[nH]3)CC2)cc1`: the B-score result is “inactive”.
For `O=C(CNCCC1=CCCCC1)Nc1ccccc1N1CCCCCC1` the value was -8.91 (active).
On to `O=C(NC(=S)Nc1ccc(Cl)cc1Cl)C1CC1`, for which the B-score entry was “inactive”.
For the molecule `CCOCN(C(=O)Cn1c(C(C)O)nc2ccccc21)c1c(C)cccc1CC` (centres undefined), the B-score result is “inactive”.
`CC1(C)CC(N2CCN(C(c3ccccc3)c3ccccc3)CC2)=CC(=[N+]2CCCCC2)C1`: the B-score is -17.2 (active).
In the case of `COc1ccc(Br)cc1CN(C)CC(=O)Nc1cc(Cl)cc(Cl)c1`, the B-score result is “inactive”.
Take `O=C(Nn1c(SCc2ccc([N+](=O)[O-])cc2)nc2ccccc2c1=O)c1ccc(F)cc1`: the B-score was -8.82 (active).
On to `CCCCCC(O)c1cccc(OCc2ccc3ccccc3n2)c1` (centres undefined), for which the B-score is -16.3 (active).
Turning to `COc1ccccc1N1CCN(Cc2cc(OC)c3c(c2)OCO3)CC1`, the B-score entry is “inactive”.
Consider `COc1ccc(-c2csc3ncnc(N4CCN(S(=O)(=O)c5cccc(F)c5)CC4)c23)cc1`, for which the B-score entry is “inactive”.
For `C[C@@H]1O[C@@H](OC[C@H]2O[C@@H](Oc3c(-c4ccc(O)cc4)oc4cc(O)cc(O)c4c3=O)[C@H](O)[C@@H](O)[C@@H]2O)[C@H](O)[C@H](O)[C@H]1O` the value was “inactive”; for `OCCCNc1nc(-c2ccccc2)c2cc(Cl)ccc2n1`, “inactive”; for `CN1C2CCC1/C(=C\c1ccccc1Cl)C(=O)/C2=C\c1ccccc1Cl`, -8.6 (active).
Take `Cc1c(C(=O)N2CCCc3ccccc32)oc2ccccc12`: the B-score result was “inactive”.
For `CCOc1ccccc1NC(=S)N1CCN(c2cccc(C)c2C)CC1` the value was -6.79 (active).
Consider `CC(C)C(=O)NC(=S)Nc1ccccc1F`, for which the B-score entry is “inactive”.
The entry for `COc1ccc2occ(C(=O)c3ccc(N=C(C)N(C)C)cc3)c2c1` is “inactive”; for `O=S(=O)(NC1CCCCC1N1CCN(c2ccccc2F)CC1)c1ccccc1` (centres undefined) it is -7.59 (active); for `CN1C(=O)/C(=C/C=C2\SCCN2C)OC1=S` it is “inactive”.
With `COc1ccc(/C=C2\CCCC3C2=NN(C(=O)c2scnc2C)C3c2ccc(OC)cc2)cc1` (centres undefined), the B-score result is “inactive”.
The entry for `CCCCCC(=O)N1CCN(S(=O)(=O)c2ccc3c(c2)OCCCO3)CC1` is “inactive”; for `Cc1ccc(S(=O)(=O)N2CCN(CC(=O)N/N=C/c3ccc(Br)s3)CC2)cc1` it is “inactive”.
Take `COc1ccc(CCNC(=O)c2ccccc2OCc2ccccc2)cc1`: the B-score was -8.98 (active).
On to `CSCC[C@H](NC(=O)CCCn1nnc2ccccc2c1=O)C(=O)O`, for which the B-score entry was “inactive”.
As for `O=C(O)/C=C/C(=O)NNc1ccc([N+](=O)[O-])cc1`, the B-score result was “inactive”.
As for `Cc1ccc(NC(=O)c2cc3ccccc3o2)cc1`, the B-score entry is “inactive”.
For `Cn1cc(CCC(=O)NCc2ccc3c(c2)OCO3)c2ccccc21`, the B-score result was “inactive”.
In the case of `CCOC(=O)C1=C(c2ccccc2)O/C(=C(/C(=O)OC)C(F)(F)F)S1`, the B-score entry is “inactive”.
As to `Cc1c(C(=O)NCCCc2ccccc2)cccc1[N+](=O)[O-]`, the B-score result is “inactive”.
As to `O=C(Nc1ccccc1-c1ccccc1)c1ccccc1[N+](=O)[O-]`, the B-score result was “inactive”.
For the molecule `CC(=O)N1Cc2ccccc2CC1C(=O)O` (centres undefined), the B-score result was “inactive”.
`Cc1ccc(-n2c(SCC(=O)Nc3ncc(Cl)cc3Cl)nc3ccccc32)cc1`: the B-score result was “inactive”.
The figure for `N/C(Cc1ccc([N+](=O)[O-])cc1)=N\OC(=O)COc1ccc2ccccc2c1` is -7.84 (active); for `Cc1ccc(O)c(CNc2nc3ccccc3n2C)c1` it is “inactive”; for `O=C(NCc1cc(F)cc(C(F)(F)F)c1)C1CCC(=O)N(C2CCCC2)C1` (centres undefined) it is “inactive”.
For `CC(OC(=O)c1ccc(NS(=O)(=O)c2ccc3[nH]c(=O)[nH]c3c2)cc1)C(=O)Nc1cccc(Cl)c1Cl` (centres undefined), the B-score entry is “inactive”.
With `O=C(O)CCS(=O)(=O)c1ccc(-c2ccccc2)cc1`, the B-score result was “inactive”.
For `O=C(Nc1cccc(CCc2ccccn2)c1)c1ccc(Cl)cc1` the value was “inactive”.
Turning to `Cc1ccc(S(=O)(=O)NC(C)C(=O)NCc2ccc(Cl)cc2)cc1` (centres undefined), the B-score entry is “inactive”.
In the case of `COc1ccc(/C=N/OCc2ccccc2C#N)c(OC)c1`, the B-score result is “inactive”.
As for `CCC1(C)Cc2c(sc3nc(SC)nc(N)c23)CO1` (centres undefined), the B-score result is “inactive”.
For `O=C(NNc1ccccc1Cl)C(O)(c1cccc(C(F)(F)F)c1)c1cccc(C(F)(F)F)c1`, the B-score was -8.19 (active).
As to `CC[n+]1cc(C)ccc1/C=C/c1ccc(N(C)C)cc1`, the B-score is -6.65 (active).
`Cc1nn(Cc2ccccc2Cl)c(C)c1NC(=O)Cn1nc([N+](=O)[O-])c(Cl)c1C`: the B-score result was “inactive”.
Turning to `CCCc1nc(SCC(=O)Nc2ccc(S(=O)(=O)N(C)C)cc2)c2ccccc2n1`, the B-score result was “inactive”.
Turning to `COc1ccc(CNC(=O)C2CCCC2)cc1`, the B-score entry is “inactive”.
Consider `CCC1C(=O)NCCN1C(=O)c1ccc2nc(Cc3ccc(OC)cc3)oc2c1` (centres undefined), for which the B-score entry was “inactive”.
With `O=C(/C=C/c1ccccc1)Oc1coc(CSc2ncccn2)cc1=O`, the B-score entry is “inactive”.
Consider `CCOc1ccc2c(c1)C(c1ccc(C)cc1)=NNC(c1ccc(C)cc1)=N2`, for which the B-score result was “inactive”.
With `COc1cccc(NC(=S)NCCCN2CCOCC2)c1`, the B-score result is “inactive”.
For the molecule `CN(C)c1ccc(CNC(=O)CN2C(=O)COc3ccc(S(=O)(=O)N4CCCC4)cc32)cc1`, the B-score entry is “inactive”.

The values above are taken from PubChem BioAssay AID488922 (Johns Hopkins Ion Channel Center, 2010).
